Assay outcomes from PubChem BioAssay.
Hits are enriched below; roughly 4.7% of the tested compounds scored in any of these assays.
TWEAK-Fn14 inh – blocks TWEAK-Fn14 interaction in a reporter cell assay | TWEAK-stimulated Fn14 reporter cells, luciferase luminescence, 8 h | inhibition, % at 10 µM | hit rate 2% among 360,000; in the data active = inhibition above about 50%
TROY NFkB inh – inhibitors of TROY-dependent NF-kB signaling; Q293 LMP1-TROYcd NF-kB luciferase reporter, 4 h; hit rate 0.98% among 360,000; inhibition, % at 10 µM;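 active = compounds whose plate-normalised and pattern-corrected inhibition of the luciferase reporter signal at the single screening dose is 50% or more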
HSP90 refold inh – blocks HSP90-mediated luciferase refolding in reticulocyte lysate; Rabbit reticulocyte lysate, luciferase refolding luminescence, 3 h; hit rate 0.91% among 290,000; inhibition, % at 5.6 µM;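 active = inhibition above the screen-wide mean plus 3 SD, computed separately per campaign, cut at about 16% in these data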;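 also: 0% = DMSO wells and 100% = 60 µM geldanamycin wells; inhibitors lower the luminescence because luciferase stays unfolded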
HSF1 activator – increases HSF-1 driven luciferase reporter signal. NIH3T3-HGL HSF-1 luciferase reporter, MG132, 8 h; 100% = twice DMSO control signal. activation, % at 9 µM. hit rate 1.7% among 300,000;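 active = mean replicate activation of at least 50% with a set share of replicates each reaching 50%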;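 also: 0% = median of the neutral control wells and 100% = twice that signal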
HSF1 inhib – HSF1 inhibition; NIH3T3-HGL HSE-luciferase, MG132-induced, luminescence 8 h; active compounds read low; activity change, negative = inhibition, % at 7.5 µM (by protocol); hit rate 0.77% among 300,000; AID 2098;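 active = more than half of replicate wells show activity change below -50%, luminescence cut by over half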;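 also: luciferase reports HSF-1 transcriptional activity via heat shock element; 0% = median of DMSO wells and -100% = zero luminescence signal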
LMP1 NFkB inh – inhibitors of Epstein-Barr LMP1-induced NF-kappaB reporter. AID 504558. hit rate 0.69% among 350,000. inhibition, % at 12.5 µM. LMP1-induced NF-kappaB luciferase reporter cells, luminescence; in the data active = inhibition above about 41%;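 also: 0% = neutral control wells and 100% = reference inhibitor control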
* marks the source's active call; other numbers are inactive results; ? = inconclusive; · = not tested or not shown.

SMILES | TWEAK-Fn14 inh | TROY NFkB inh | HSP90 refold inh | HSF1 activator | HSF1 inhib | LMP1 NFkB inh
Cc1ccc(NC(=O)C2C3C=CC4(O3)C2C(=O)N(CCN2CCOCC2)C4C(=O)NC2CCCCC2)cc1C (stereo not given) | 88.4* | -3.1 | -3.4 | 0.6 | -1.2 | -0.4
CCOc1ccc(NC(=O)c2cccc(S(=O)(=O)NCc3cccnc3)c2)cc1 | 7.7 | 8.5 | · | · | · | 1.2
O=C(CSc1ncccn1)NC(=O)NC1CCCC1 | 0.2 | -8.6 | · | · | · | 10.9
Nc1c(-c2ccsc2)cnc2ncnn12 | -13.3 | 4.8 | 0.0 | 63.8* | 31.0 | 4.8
COc1cccc(CNc2ccc(C)c(Cl)c2)c1 | -10.0 | -32.1 | -0.1 | 14.8 | -11.8 | -0.5
COC(=O)c1ccc(CSc2nc3c(c(=O)n2-c2ccc(C)cc2)SCC3)o1 | -3.3 | 3.4 | -1.5 | -2.3 | 1.9 | 70.4*
Oc1ccc(/C=N/Nc2ccnc3cc(Cl)ccc23)c(O)c1 | -34.3 | -5.5 | -1.3 | 99.5* | 80.8 | -2.3
O=C1C=CN(C2OC(CO)C(O)C2O)C(=O)C1 (stereo not given) | -58.4 | -6.0 | · | · | · | 4.1
c1ccc2c(c1)CC/C2=N/Nc1nc2ccccc2[nH]1 | -10.6 | -29.8 | -1.9 | 51.2* | 13.2 | -33.3
O=C(CSc1nnc2nnc3ccccc3n12)N1CCOCC1 | 63.7* | 67.9* | 0.8 | 4.6 | 2.6 | 18.9
CC(C)C#Cc1cnc2c(c1)C(=O)N([C@@H](C)CO)C[C@@H](C)[C@H](CN(C)Cc1cccc(F)c1)O2 | -15.8 | 15.0 | · | · | · | -4.4
NC(c1csc(Nc2ccccn2)n1)C1CCCCC1 (stereo not given) | 0.4 | -5.2 | · | · | · | ·
COc1ccc(N2CCN(S(=O)(=O)c3cccc4cccnc34)CC2)cc1 | 2.5 | -2.8 | -0.9 | 5.3 | 3.8 | 0.4
NC(=O)c1ccc(-n2c(CCC(=O)O)ccc2-c2cccs2)cc1 | 5.1 | -5.1 | 0.8 | 7.3 | 6.4 | -5.9
COc1ccc(-c2nc3c(C)cc(Br)cn3c2Cc2ccc(C)cc2)cc1OC | 25.4 | 3.8 | · | · | · | ·
O=C1CC(/C=C/c2ccc(Cl)cc2)=Nc2ccccc2N1 | 13.3 | 13.9 | 0.8 | 70.3* | 62.8 | -26.8
COc1ccccc1N/N=C/c1ccc2c(c1)OCO2 | 60.3* | -4.3 | -1.6 | -53.3 | -45.1 | -13.9
COc1cc(CN2CCN(c3cccc(C)c3C)CC2)cc(OC)c1O | 8.7 | 0.9 | -0.5 | -73.7 | -64.6* | 5.5
CNC(=O)COC(=O)c1cc(F)c(F)cc1Cl | 87.3* | -0.2 | 0.9 | -11.4 | -3.2 | 2.2
NC(=O)c1ccc(-c2noc(-c3cccc(Cl)c3)n2)cc1 | -21.6 | -64.2 | · | · | · | 1.5
CC(C)N(c1ccccc1)c1ccc(NC(=O)CCl)cc1 | 62.2* | 1.3 | 1.1 | -25.3 | ? | -33.5
Cn1c(NCCN2CCOCC2)nc2c1c(=O)n(Cc1cccc(Cl)c1)c(=O)n2C | 80.0* | · | 0.5 | 7.1 | 3.9 | -0.7
O=c1c2sc(-c3ccccc3)cc2nc2n1CCCCC2 | 26.6 | -34.2 | 3.0 | 55.5* | 32.3 | -17.2
Cc1ccc(S(=O)(=O)N(C(=O)c2ccncc2)c2ccc3oc4c(c3c2)CCCC4)cc1[N+](=O)[O-] | 29.5 | 54.0* | -1.2 | 13.3 | 8.6 | 9.0
NS(=O)(=O)c1cccc(NC(=O)CC23CC4CC(C2)CC(CC(=O)Nc2cccc(S(N)(=O)=O)c2)(C4)C3)c1 | -12.0 | -22.1 | 5.8 | 11.6 | -2.7 | 6.6
CC(=O)Nc1cc2ccccc2oc1=O | -18.1 | 2.1 | -2.1 | -26.0 | -4.4 | -52.6
Cc1cccc(NC(=O)c2nc[nH]c2C(=O)Nc2cccc(C)c2)c1 | -3.5 | -29.0 | -1.6 | 53.4* | 21.6 | -19.1
COc1ccc(/C=C\C(=O)NCc2ccc3c(c2)cc(C)n3C)cc1OC | 21.0 | -0.1 | 7.6 | -24.1 | -7.4 | 66.6*
N#Cc1ccc(-c2ccc(OCC(O)Cn3nnc4ccccc43)cc2)cc1 (stereo not given) | 37.2 | 51.6* | -0.1 | · | · | 5.9
CCCCCOC(=O)C1=C(C)NC(=O)NC1c1ccc([N+](=O)[O-])cc1 (stereo not given) | -0.4 | -5.6 | -0.5 | 62.9* | 36.7 | 6.7
